Results as given in publication PMC4336329 (PLoS ONE, 2015).
Among all 310,000 compounds or so, about 14,000 (4.5%) showed an effect of 50% or more. Effects have a minus sign here. Many of the other results were omitted from the sample, so strong results are more common in it than they were.

biological target: human ether-à-go-go-related gene (hERG) potassium channel (human, UniProt Q12809); experiment: primary screen, population patch clamp on CHO cells stably expressing hERG; higher = less effect of the substance
Sequence (Q12809 whole entry, looked up): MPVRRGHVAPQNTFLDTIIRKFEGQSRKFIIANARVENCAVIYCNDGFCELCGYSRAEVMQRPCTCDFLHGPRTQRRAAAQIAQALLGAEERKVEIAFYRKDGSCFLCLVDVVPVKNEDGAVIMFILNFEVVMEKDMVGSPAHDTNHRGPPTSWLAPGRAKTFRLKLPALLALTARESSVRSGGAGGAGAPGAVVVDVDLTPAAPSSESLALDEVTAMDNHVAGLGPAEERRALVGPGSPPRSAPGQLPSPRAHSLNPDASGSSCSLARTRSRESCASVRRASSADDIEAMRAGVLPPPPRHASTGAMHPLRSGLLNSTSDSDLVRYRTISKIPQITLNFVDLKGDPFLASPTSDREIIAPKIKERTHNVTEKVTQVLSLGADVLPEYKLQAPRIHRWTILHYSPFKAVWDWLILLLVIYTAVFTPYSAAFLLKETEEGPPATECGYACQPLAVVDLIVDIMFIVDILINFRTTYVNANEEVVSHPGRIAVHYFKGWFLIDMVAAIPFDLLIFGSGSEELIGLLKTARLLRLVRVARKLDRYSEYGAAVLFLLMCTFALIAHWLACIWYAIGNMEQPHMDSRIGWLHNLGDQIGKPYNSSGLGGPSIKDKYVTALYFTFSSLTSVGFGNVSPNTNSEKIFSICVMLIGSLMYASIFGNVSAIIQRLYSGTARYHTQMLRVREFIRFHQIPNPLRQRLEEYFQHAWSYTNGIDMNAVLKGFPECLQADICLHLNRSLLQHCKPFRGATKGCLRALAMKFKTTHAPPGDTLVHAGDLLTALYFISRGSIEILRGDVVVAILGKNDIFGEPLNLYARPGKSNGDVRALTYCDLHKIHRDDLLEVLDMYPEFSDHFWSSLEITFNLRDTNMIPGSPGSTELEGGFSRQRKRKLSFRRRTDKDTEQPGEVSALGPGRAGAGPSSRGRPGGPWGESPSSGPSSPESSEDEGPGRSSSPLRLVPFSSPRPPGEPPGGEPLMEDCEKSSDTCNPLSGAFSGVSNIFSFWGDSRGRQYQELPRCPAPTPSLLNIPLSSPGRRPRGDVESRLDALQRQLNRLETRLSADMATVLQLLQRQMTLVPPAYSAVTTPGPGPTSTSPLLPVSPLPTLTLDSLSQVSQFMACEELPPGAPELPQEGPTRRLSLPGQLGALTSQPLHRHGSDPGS
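Also: peak tail current of the secondary pulse compared with the same well before compound.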

SMILES | hERG current change (%, negative = inhibition) at 10uM
COc1cc2c(cc1OC)CN(c1ccc(C(F)(F)F)cn1)CC2 | 15.9%
O=C(CSc1nnc(-c2ccc(S(=O)(=O)N3CCOCC3)cc2)o1)c1ccccc1F | 1.84%
Cc1cc(C)c2c(Cn3ccnc3)cc(=O)oc2c1 | 1.13%
O=C(Nc1ccc(Cl)c(-c2nc3ccccc3[nH]2)c1)c1ccc2c(c1)OCO2 | -15%
Cc1cc(C)cc(NC(=O)c2ccc(CSc3nnnn3C)cc2)c1 | -24%
Cc1cccc(S(=O)(=O)Nc2ccc(-n3c(C)nc4ccccc4c3=O)cc2)c1 | -55.9%
COc1cccc(NC(=O)CN(C)C(=O)c2ccc3ccccc3c2)c1 | 1.99%
COc1cccc(-c2ccc3nnc(SCC(=O)N4CCCC4)n3n2)c1 | -17.1%
CCOC(=O)C1(Cc2cccc(F)c2)CCN(Cc2cnc(C)s2)CC1 | -2.73%
CN(C)CCNc1ccc(Cl)cc1[N+](=O)[O-] | -18.7%
FC(F)(F)c1ccccc1CN1CCN(C2CCCCCC2)CC1.O=C(O)C(=O)O | -49.3%
CC1CCC[C@H](O)CCCCCc2cc(O)cc(O)c2C(=O)O1 (some centres unmarked) | 5.64%
Cc1ccc(Nc2nc(NCCO)c3ccccc3n2)cc1C.Cl | -52.4%
O=C(O)C(=O)O.O=[N+]([O-])c1ccc(S(=O)(=O)N2CCN(C3CCN(Cc4ccccc4)CC3)CC2)cc1 | -78.2%
CC1CN(CC(=O)NCc2ccc(F)cc2)CC(C)O1 (centres unmarked) | 7.79%
O=C([O-])/C=C1\CCCc2ccccc2C1O.[Na+] (centres unmarked) | 18.4%
COc1ccc(CSC2=NCCN2)cc1Br | 1.43%
COc1ccc2[nH]c(=O)c(CN(CCc3ccccc3)Cc3nnnn3CC3CCCO3)cc2c1 (centres unmarked) | -53.4%
Cc1cc(C)n2nc(C(=O)Nc3ccc(S(=O)(=O)N(C)C)cc3)nc2n1 | -2.93%
CCc1ccccc1NC(=O)CCCN1C(=O)C2CC=CCC2C1=O (centres unmarked) | 12%
CSCCOC(=O)c1[nH]c2c(c1C)C(=O)CC(c1ccco1)C2 (centres unmarked) | -1.18%
CN1CCN(CCCCOc2ccc(F)cc2)CC1 | 0.265%
CC(C)(C)OC(=O)N1CCC[C@H]1c1nnc(SCc2ccccc2Cl)o1 | -5.07%
COc1ccc(CCN(C)C(=O)c2cc(-c3ccccc3)nc3ccc(C)cc23)cc1OC | -52.1%
COc1ccc(C(CNC(=O)Cc2ccccc2Cl)N2CCCCC2)cc1 (centres unmarked) | 23%
COc1ccccc1N1CCN(C(=O)CCc2c[nH]c3ccccc23)CC1 | 3.69%
